Screening results from PubChem.
G9a block – blocks human histone lysine methyltransferase G9a; Q96KQ7; G9a H3K9 monomethylation, AlphaScreen, 2 h; Potency, µM (series often up to 102 µM), without a hit: top-dose activity, negative = inhibition, actives largely listed as inhibitors; 350,000 tested, 8.8% active; AID 504332; note: potency is the fitted concentration of half-maximal effect; nearly all actives have a fitted effect of over 75% in size
Target sequence (Q96KQ7 913-1193 limits assumed): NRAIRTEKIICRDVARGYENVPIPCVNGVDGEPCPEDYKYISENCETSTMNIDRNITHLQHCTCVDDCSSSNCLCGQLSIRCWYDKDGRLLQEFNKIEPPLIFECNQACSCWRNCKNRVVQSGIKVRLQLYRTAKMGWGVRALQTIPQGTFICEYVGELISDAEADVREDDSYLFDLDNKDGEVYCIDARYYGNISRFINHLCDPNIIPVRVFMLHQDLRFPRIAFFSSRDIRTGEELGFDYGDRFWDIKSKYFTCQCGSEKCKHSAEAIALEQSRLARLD
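Chemiluminescent proximity detection of H3K9 monomethylation, read after 10 min bead incubation in the dark. Reaction: 20 nM G9a, 500 nM biotin-H3K9 peptide, 20 uM SAM cofactor, 2 h, room temperature, following 15 min enzyme-compound preincubation.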
FBPA coupling cs – counter-screen for Giardia aldolase inhibitors: coupling enzyme system; coupling enzyme system counterscreen, AmpLite Red fluorescence; activity change, negative = inhibition, % at 58.2 µM, hits read low; 290,000 tested, 0.67% active; in the data active = activity change below about -30%
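Compounds tested against the coupling enzymes alone at 57.5 uM final; readout was AmpLite Red fluorescence (525/598 nm) after 20 min at RT.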
Tau fluor cs – counter-screen for tau fibril formation inhibitors | AID 1463 | tau K18 P301L Alexa594 fluorescence, heparin fibrillization | 280,000 tested, 0.93% active | Potency, µM (series often up to 57.7 µM), inactives show top-dose activity change, negative = decrease; note: potency is the fitted concentration of half-maximal effect; nearly all actives have a fitted effect of over 55% in size
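Human K18 P301L tau (15 uM unlabeled plus 0.24 uM Alexa 594-labeled, final) in 100 mM sodium acetate pH 7 was mixed with compound and 20 uM heparin and incubated 6 hr at 37 C.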
Tau FP inhib – inhibitors of human tau fibril formation. P10636. K18 P301L tau heparin fibrillization, Alexa594 FP, 6 h. Potency, µM (series often up to 57.7 µM), without a hit: at the highest dose activity, negative = inhibition, usual class: inhibitors. 280,000 tested, 0.39% active; note: potency is the fitted concentration of half-maximal effect; nearly all actives have a fitted effect of over 55% in size
Target sequence (P10636 561-689 P618L limits assumed): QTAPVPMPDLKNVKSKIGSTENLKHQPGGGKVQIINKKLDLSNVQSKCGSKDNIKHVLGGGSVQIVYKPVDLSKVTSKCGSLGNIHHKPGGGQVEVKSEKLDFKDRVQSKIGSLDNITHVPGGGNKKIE
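Compound effects on tau fibrillization are measured by Alexa 594 fluorescence polarization (ex 555, em 632 nm). K18 P301L tau is used at 15 uM with 0.24 uM labeled tracer, and 20 uM heparin induces aggregation over 6 hr at 37 C.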
Tau fibril ThT – tau fibrillization inhibition (ThT binding) | P10636 | recombinant tau K18 P301L (four-repeat tau fragment), heparin-induced fibrillization, ThT fluorescence | Potency, µM (highest dose often 57.4 µM), without a hit: at the top dose activity, negative = inhibition, usual class: inhibitors | AID 1460 | 270,000 tested, 2.1% active; note: potency is the fitted concentration of half-maximal effect; nearly all actives have a fitted effect of over 55% in size
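Aggregation was driven by heparin (20 uM final) acting on recombinant tau […] bearing P301L in 100 mM sodium acetate pH 7; fibrils were detected with Thioflavin T.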
Sfp PPTase inh – Sfp phosphopantetheinyl transferase inhibition | Potency, µM, without a hit: largest response in the series, negative = inhibition, most hits filed as inhibitors | 310,000 tested, 3.5% active | Biochemical Sfp PPTase activity, qHTS | AID 1490 | Q9F4F7;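 note: the enzyme is Sfp with the accession as filed and its product quenches rhodamine fluorescence; potency is the fitted concentration of half-maximal effect; 0% = enzyme reaction without inhibitor and -100% = no enzyme wells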
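Step 1, compound plus 15 nM Sfp-PPTase, 15 min, room temperature. Step 2, add rhodamine-CoA (5 uM) and BHQ-2-YbbR (12.5 uM). Step 3, read 525/598 nm fluorescence at 0 and 30 min.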
Sfp inh conf – confirmation of Bacillus subtilis Sfp PPTase inhibitors; Potency, µM (series often up to 114 µM), inactives show top-dose activity change, negative = inhibition, usual class: inhibitors; Sfp PPTase enzymatic assay, qHTS titration; shares compounds with Sfp PPTase inh; 380 tested, 79% active;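 note: potency is the fitted concentration of half-maximal effect; plate controls were uninhibited Sfp reaction for no effect and no enzyme control for full effect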
Sfp PPTase gel – Blocks Sfp PPTase activity, gel read-out; AID 2707; 210 tested, 20% active; shares compounds with Sfp PPTase inh; Potency, µM, actives largely listed as inhibitors; purified Sfp, gel-based phosphopantetheinylation read-out;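 active = potency below 100 µM; inconclusive = dose-dependent response but potency above 100 µM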;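 note: band intensities scaled against SCH202676 control wells before curve fitting; potency is an IC50 for inhibitors of Sfp transfer activity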
The depositor's hits bear a star; i = inactive; ? = inconclusive; · = not tested or not shown; [ ] = another dose, or the depositor's remark. Compounds with a hit are over-represented: about 11% of the library has one in this group of screens. Unless noted, calls come from the whole dose curve; as a rule, active = well fitted curve in the direction sought with a large enough effect; inconclusive = small, poorly fitted or top-dose-only effect, or another doubt; inactive = no such curve, though single readings can be large; an effect the other way counts as inactive or inconclusive. Unless noted, % is set by controls: 0 for no effect and ±100 for the full control effect.

SMILES | G9a block | FBPA coupling cs | Tau fluor cs | Tau FP inhib | Tau fibril ThT | Sfp PPTase inh | Sfp inh conf | Sfp PPTase gel
Cn1ncc2c(c(SCc3ccc(Cl)cc3Cl)nn2C)c1=O | 8.91µM* | 0.8 | -14.2% | -10.8% | ? | 25.1µM* | 16.7µM* | ·
O=C(c1ccc(-c2ccc([N+](=O)[O-])cc2)o1)N1CCCCC1 | ? | 0.1 | -22.1% | 0.0% | ? | 15.8µM* | 18.7µM* | ?
O=C(O)c1cc(/C=C/C(=O)c2cc(F)ccc2O)c2c(c1)COCO2 | · | 1.1 | -11.5% | 3.2% | · | 22.4µM* | 46.9µM* | i
Cc1c(Cl)cccc1NC(CC(=O)c1ccccc1)C(=O)O (stereo not drawn) | ? | 1.2 | -7.4% | ? | ? | 7.94µM* | 10.5µM* | i
Cc1nnc2c3ccccc3nc(Nc3ccccc3C(=O)O)n12 | -35.0%[59 µM] | · | -10.7% | -0.4% | ? | · | · | ·
c1ccc(CCc2nn3c(Cn4cnc5ccccc54)nnc3s2)cc1 | 3.98µM* | 2.2 | -9.3% | -7.2% | -27.2% | 10µM* | 13.2µM* | ·
O=[N+]([O-])c1ccc2nc(-c3ccc(Cl)cc3)[nH]c2c1 | 39.8µM* | -20.1 | ? | 7.6% | ? | 0.355µM* | -3.1% | 55.6µM*
Cc1ccccc1-n1nc(-c2ccc(N)cc2)cc1N | ? | 1.6 | -12.1% | 4.4% | ? | 14.1µM* | 1.7% | i
Brc1ccc(CNCCCSc2nnnn2-c2ccccc2)cc1 | 0.0%[59 µM] | · | -9.8% | 2.0% | -4.7% | · | · | ·
CC(C)OC(=O)CC(=O)CSc1nc2c(c(-c3cccs3)c1C#N)CCC2 | 88.9%[59 µM] | 4.7 | -16.7% | -3.7% | ? | -7.6% | · | ·
c1ccc(CCc2nn3c(Cn4nnc5ccccc54)nnc3s2)cc1 | ? | 0.7 | -5.9% | -8.2% | -12.5% | 12.6µM* | 41.8µM* | ·
Cc1ccc(C(=O)CSc2nnc3c4ccccc4nc(Cc4ccccc4)n23)cc1 | -1.8% | 3.5 | 7.0% | 8.6% | 7.2% | 8.91µM* | ? | i
Cc1ccc([N+](=O)[O-])cc1NC(=O)CN1CCCCC1 | 18.5%[0.501 µM] | -1.4 | 2.7% | -3.1% | 3.1% | 7.3% | · | ·
OCCCc1nc2n(n1)C(c1ccccc1)C=C(c1ccc(F)cc1)N2 (stereo not drawn) | ? | 2.9 | -2.5% | 0.8% | 1.4% | -4.5% | · | ·
CCC1CC2(C)NC(=O)c3c(sc4c3CC(C)(C)OC4)N2C1=O (stereo not drawn) | 31.6µM* | 1.0 | -3.0% | -2.1% | -15.9% | 15.8µM* | 18.7µM* | ·
O=C(CNC(=O)c1ccccc1F)OCc1cc(=O)n2ccsc2n1 | 7.7%[59 µM] | · | -2.4% | -2.7% | -5.5% | · | · | ·
N#Cc1ccc(C(=O)Nc2ccc3c(c2)N(C2CCCC2)C(=O)c2ccccc2S3)cc1 | -22.9%[59 µM] | · | ? | ? | 3.1% | · | · | ·
O=C(CSc1ccc(-c2ccco2)nn1)c1ccccc1 | 7.94µM* | 1.7 | -22.7% | -10.9% | ? | 3.16µM* | 9.37µM* | ·
CCC(CO)[n+]1c(C)cc(/C=C2\Sc3ccccc3N2Cc2ccccc2)cc1C (stereo not drawn) | ? | -11.6 | -14.4% | -5.2% | ? | 35.5µM* | 52.7µM* | ?
O=C(NNC(=O)c1ccccc1[N+](=O)[O-])c1cnccn1 | -16.0% | -2.3 | -7.1% | -11.5% | -2.3% | ? | · | ·
CCOc1cc(C(=O)Nc2ccc(-c3nnc4n3CCCCC4)cc2)cc(OCC)c1OCC | -19.6%[59 µM] | · | -3.1% | 5.7% | 2.5% | · | · | ·
Cc1ccc(CNS(=O)(=O)c2cc3c4c(c2)C(C)C(=O)N4CCC3)cc1 (stereo not drawn) | 19.2% | · | · | · | · | 13.2% | · | ·
O=C(Nc1ccc(F)cc1F)C1CCN(c2ncccn2)CC1 | 0.2%[59 µM] | · | -2.0% | -1.6% | -0.3% | · | · | ·
